Bioassay records deposited in PubChem by Paczesny and Yang Labs, IUPUI and University of Michigan.
ST2 IL33 inh – blocks human ST2 binding to IL-33. AlphaLISA ST2-Fc/biotin-IL-33 interaction, 1 h. inhibition, % for hits at 17 µM. 78,000 tested, 2.3% active; in the data active = inhibition above about 30%
Target sequence (Q01638 whole entry, looked up): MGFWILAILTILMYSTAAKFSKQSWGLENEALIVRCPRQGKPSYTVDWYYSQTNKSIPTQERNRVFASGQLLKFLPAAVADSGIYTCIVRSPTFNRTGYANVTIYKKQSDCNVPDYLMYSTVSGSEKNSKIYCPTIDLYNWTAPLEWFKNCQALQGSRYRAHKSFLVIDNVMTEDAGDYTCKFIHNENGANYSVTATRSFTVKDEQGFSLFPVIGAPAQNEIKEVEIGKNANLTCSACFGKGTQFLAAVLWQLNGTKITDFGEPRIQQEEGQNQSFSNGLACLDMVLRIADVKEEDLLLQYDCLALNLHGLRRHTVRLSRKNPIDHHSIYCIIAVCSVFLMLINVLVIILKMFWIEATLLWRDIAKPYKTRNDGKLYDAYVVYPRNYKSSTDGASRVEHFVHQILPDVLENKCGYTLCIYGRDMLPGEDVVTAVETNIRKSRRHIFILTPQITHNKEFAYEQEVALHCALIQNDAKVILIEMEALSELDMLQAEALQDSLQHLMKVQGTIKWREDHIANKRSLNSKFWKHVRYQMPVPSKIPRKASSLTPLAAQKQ
Each line names hits and unclear results; the compound was inactive in the other large screens; ! = a repeat was not active. This excerpt belongs to a sample that is enriched for hits.

C(=C\c1ccccc1)/Sc1ccc2ccccc2n1	ST2 IL33 inh 34%
O=C(Nc1cccc(C(F)(F)F)c1)c1cc2cc(Cl)cc(Cl)c2oc1=O	none
CCCOc1ccc(C2Oc3ccc(Br)cc3C=C2[N+](=O)[O-])cc1OC (centres undefined)	ST2 IL33 inh 44.0%
COc1ccc(NC(=O)c2cc3c(=O)n4cccc(C)c4nc3n2C)c(OC)c1	none
COc1ccc(CCNC(=O)c2sc3nc(-c4ccc(OC)cc4)ccc3c2N)cc1	none
COCC(=O)N[C@H]1CCN2C(=O)c3cc(-c4cccc(C)c4C)ccc3NC(=O)[C@@H]2C1	none
COc1ccc(Cl)cc1NC(=O)c1cc(C)on1	none
O=C(CN1C(=O)C2CCCCN2C(=O)c2ccccc21)N1CCN(Cc2ccccc2)CC1 (centres undefined)	none
O=S(=O)(c1ccc(Cl)c(Cl)c1)N1CCCCC1	none
COC(=O)c1ccc(OC(=O)Cn2cnc3sc4c(c3c2=O)CCCC4)cc1	none
Cc1nn(C)c(C)c1CCC(=O)N[C@@H]1c2ccccc2C[C@@H]1O	none
CCOC(=O)N1CCN(C2CCc3c(c(C(=O)N4CCCCCC4)nn3C)C2)CC1 (centres undefined)	none
CC(=O)N1CCn2c3c(c4cc(C5CCCCC5)ccc42)CCCC31 (centres undefined)	none
O=C1N=C(N2CCOCC2)S/C1=C/c1cccc(Br)c1	none
Cn1c(NCc2cc(Br)ccc2O)nc2ccccc21	none
Cc1[nH]nc(-c2ccccc2)c1Br	none
CNC(=O)c1c(O)c2ccccc2[nH]c1=O	none
O=C(Cc1ccccc1)N1CCN=C1SCc1ccc(Br)cc1	none
O=C(CCS(=O)(=O)c1ccc(Br)s1)Nc1cc(F)ccc1F	none
CCCOc1ccc2oc(=O)c3c(c2c1)CCCN3C(=O)CN1CCCC1	none
CCOc1ccc2nc(-c3nc4ccccc4s3)sc2c1	none
CC(CCn1cccn1)n1ccnc1-c1ccc2occc2c1 (centres undefined)	none
CCOc1ccc(CNc2ccc3c(c2)ncn3C(C)(C)C)cc1	none
CC(C)CSc1nnc2c(n1)[nH]c1ccccc12	ST2 IL33 inh 32.0%
COc1ccc(-c2csc(/C(C#N)=C\c3ccc(OC)o3)n2)cc1	ST2 IL33 inh 49%
CCOc1cc2c(cc1OCC)C(c1ccc(Br)cc1)OC(=O)C2 (centres undefined)	none
CC(C)c1ccc(NC(=O)O[C@@H]2CO[C@H]3[C@@H]2OC[C@@H]3NC(=S)Nc2ccc(Cl)cc2)cc1	none
CC(NC(=O)c1ccccc1C(=O)NC(C)c1ccccc1)c1ccccc1 (centres undefined)	none
CCOc1ccc(NC(=O)CSc2ncnc3sc4c(c23)CCC4)cc1	none
CC(C)c1ccc(NS(=O)(=O)c2ccc3c(c2)CCC(=O)N3)cc1	none
CC(NC(=O)[C@H](Cc1ccccc1)N1Cc2ccccc2C1=O)c1cccs1 (some centres undefined)	none
CCOc1ccccc1N1C(=O)CC(Nc2ccc(N3CCOCC3)cc2)C1=O (centres undefined)	ST2 IL33 inh 51.0%
Cc1ccc(N2C(=O)S/C(=C\c3ccc4c(c3)OCO4)C2=O)cc1	none
O=C(Nc1nc2c(ccc3ccccc32)s1)c1cccs1	none
Brc1ccc(Nc2nc(-c3ccccn3)cs2)cc1	none
CCN(Cc1ccccc1)Cc1ccc(NC(C)=O)cc1	none
Cc1c(C(=O)NCc2ccco2)oc2ccc(S(=O)(=O)N3CCCC3)cc12	none
CCN(CC)c1ccc(C=C2C(=O)OC(C)(C(C)(C)C)OC2=O)cc1 (centres undefined)	ST2 IL33 inh 43%
CC1(C)Cc2nc3sc4c(=O)[nH]cnc4c3cc2CS1	ST2 IL33 inh 80.0%
CCn1cc(C=C2C(=O)OC(C)(C(C)(C)C)OC2=O)c2ccccc21 (centres undefined)	ST2 IL33 inh 44%
COCC1CCCN(C(=O)CCC2(Cc3ccc(OC)c4ccccc34)CCC(=O)N2)C1 (centres undefined)	none
CCc1cc2c(=O)c(-c3nc4ccccc4s3)coc2cc1OC	none
COc1ccc(Oc2nc3c(c(=O)n(Cc4ccccc4)c(=O)n3C)n2C)cc1	ST2 IL33 inh 35.0%
Cc1ccc2c(c1)c1c(n2C)C(C(N)=O)CCC1 (centres undefined)	ST2 IL33 inh 32%
Cc1ncc(C(=O)N2CCCC3(CNC(=O)O3)C2)c(-c2ccccc2)n1 (centres undefined)	none
CN(C)S(=O)(=O)c1cc([N+](=O)[O-])ccc1N1CCCCCC1	none
CSc1ccc(C2Nc3cccc4cccc(c34)N2)cc1	ST2 IL33 inh 31.0%
COc1ccc(-c2[nH]c3ccccc3c2C(C[N+](=O)[O-])c2ccco2)cc1 (centres undefined)	none
COCCN(Cc1cnn(C)c1)c1nc(C)nc2sccc12	none
COc1ccc(OC)c(NC(=O)c2ccccc2Br)c1	none
Cc1cc(C)n(CCNC(=O)c2cc(CC(C)C)[nH]n2)c(=O)n1	none
Cc1nc(CN2CCN(c3nc4nonc4nc3NCc3ccccc3)CC2)cs1	none
O=C1N=C(N2CCOCC2)S/C1=C/c1ccc(-c2ccccc2)o1	ST2 IL33 inh 34.0%
Cc1ccc(NCCCn2cnc(-c3ccccc3)c2-c2cnc[nH]2)nc1	none
O=C1C=C(NCCc2ccccc2)CC1	none
CC(c1ccc(F)cc1)n1cnc(-c2ccccc2)c1-c1cnc[nH]1 (centres undefined)	none
Cc1cc(C)n(-c2ccc3cccc([N+](=O)[O-])c3n2)n1	none
CN1CCC(N(C)Cc2ccccc2[N+](=O)[O-])CC1	none
COc1ccc(NC(=O)C(Cc2ccccc2)N2C(=O)c3ccccc3C2=O)cc1 (centres undefined)	none
O=C(CC1(O)C(=O)N(Cc2ccc(Cl)cc2)c2ccccc21)c1ccc(Br)cc1 (centres undefined)	none
O=C(COc1ccccc1)Nc1nc(-c2ccccc2)cs1	none
CC(=O)c1ccc(NC(=O)c2ccc3nc(-c4ccco4)c(-c4ccco4)nc3c2)cc1	ST2 IL33 inh 40.0%
C=CCOc1ccc(C(=O)N2CCOCC2)cc1	ST2 IL33 inh 31.0%
C[C@H]1C(=O)N(C)CCN1C(=O)c1ccc2nc(Cc3cccc(Cl)c3)oc2c1	none
COc1ccc(N(C)C(=O)c2cc3cc4ccc(OC)cc4nc3o2)cc1	none
O=S(=O)(c1ccc(Br)s1)N1CCCN(Cc2ccccc2)CC1	none
O=C(NCCc1ccccc1)c1ccc2nc3sc4c(c3c(=O)n2c1)CCCC4	none
CC(=O)Nc1ccc(C(=O)Nc2ccc(NC(C)=O)cc2Cl)cc1	none
O=C(Cc1c(C(=O)O)[nH]c2ccc(Cl)cc12)NCCc1ccc(Cl)cc1	none
O=C(O)c1ccc(N=Cc2cc(Br)ccc2O)cc1	none
O=C1c2ccccc2C(=O)N1CCc1ccccc1	none
CC(=O)Nc1ccc(S(=O)(=O)N[C@H]2C[C@@H](c3nc(-c4ccc5c(c4)OCO5)no3)N(C)C2)cc1	none
Cn1c2nc3ccc(Br)cc3c-2nc2ccccc21	ST2 IL33 inh 37%
Cc1ccc2c(C)c(C(=O)N[C@H](CO)Cc3ccccc3)oc2c1	none
COc1ccc2cc3cc(C(=O)Nc4cccc(C#N)c4)sc3nc2c1	none
CC(=O)N1CCC(N2CC[C@H](c3nc4ccccc4s3)C2)CC1	none
Cc1ccc(CSC2=NCCN2C(=O)c2ccccc2F)cc1	none
CC1(C)CCN2CCC(C)(C)c3c(O)ccc1c32	ST2 IL33 inh 73.0%
C=CCN(Cc1ccc2c(c1)OCCCO2)Cc1ccco1	none
COc1ccccc1CN1CCC(CN(CC(C)C)C(=O)C2CCCO2)CC1 (centres undefined)	none
COc1cc(-c2ccc(C)s2)cc2c1OCCN(CCc1ccccn1)C2	none
COc1cc(F)c(CN2CC(c3ccncc3)C2)c(F)c1	none
N=C1S/C(=C\c2ccc(-c3ccc([N+](=O)[O-])cc3)o2)C(=O)N1c1nccs1	ST2 IL33 inh 34%
CC[C@H]1CN(C(=O)c2cccnc2N2CCOCC2)CC[C@@]1(C)O	none
